Screening data deposited in PubChem BioAssay by several laboratories.
Calb FLC: C. albicans growth inhibition with fluconazole, primary screen, CaCi-2 strain, Alamar Blue fluorescence; C. albicans CaCi-2 (fluconazole-resistant clinical isolate) + fluconazole, 48 h; growth inhibition, % (no concentration beside the values); 300,000 tested, 0.57% active; AID 1979, 2009;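 active = growth inhibition above about 58% in most replicates, limit read from the data, passing the limit was not always enough; inconclusive = exactly half the replicates above a set limit; inactive = most replicates below a set limit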;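 also: all wells also contain fluconazole at 8 µg/ml as a sub-toxic cotreatment; 0% = median of DMSO wells and 100% = median of geldanamycin control wells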
IDE act: human IDE activators in live cells, primary screen, fluorescence polarization, HEK cells, FAbeta-B substrate. Insulin-degrading enzyme (Homo sapiens), P14735. FAbeta-B cleavage; 0% vehicle, 100% cell-free pure enzyme wells. activation, % at 5.96 µM. 340,000 tested, 0.073% active;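 active = activation above the mean of all tested compounds plus 3 SD, set per screening campaign, cut at about 17% in these data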
IDE inh: human IDE inhibitors in live cells, primary screen, fluorescence polarization, HEK cells, FAbetaB substrate. FAbetaB cleavage. 320,000 tested, 0.41% active. Insulin-degrading enzyme (Homo sapiens), P14735. AID 434962, 2010. inhibition, % at 5.59 µM;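 active = percent inhibition above the average of all tested compounds plus 3 SD, set per screening campaign, cut at about 16% in these data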;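 also: IDE supplied by intact live HEK cells; FP after avidin binding of uncleaved biotin substrate so inhibition keeps polarization high; 0% = DMSO wells and 100% = 60 µM reference IDE inhibitor Ii1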
TPT1 inh: Candida albicans TPT1 enzyme inhibitors, primary screen, biochemical, fluorescence polarization; tRNA 2'-phosphotransferase TPT1 (Candida albicans SC5314); recombinant caTPT1, FP RNA substrate dephosphorylation; inhibition, % at 5 µM; 300,000 tested, 0.81% active; AID 1962, 2009;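 active = inhibition above the mean of all tested compounds plus 3 SD, set per screening campaign, cut at about 24% in these data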;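 also: plate controls were DMSO alone for no effect and ferristatin control at 100 nM for full effect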
Rpn11 block: Rpn11 (PSMD14) deubiquitinase inhibitors, primary screen, biochemical, fluorescence polarization, uHTS. human 26S proteasome, Ub4-pepOG fluorescence polarization; 20S core pre-blocked with epoxomicin. inhibition, % at 20 µM. 360,000 tested, 0.59% active. AID 588493, 2011;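 active = inhibition at 20 µM, scaled to each plate's controls, above about 33%, limit read from the data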
Target sequence (O00487 whole entry, looked up): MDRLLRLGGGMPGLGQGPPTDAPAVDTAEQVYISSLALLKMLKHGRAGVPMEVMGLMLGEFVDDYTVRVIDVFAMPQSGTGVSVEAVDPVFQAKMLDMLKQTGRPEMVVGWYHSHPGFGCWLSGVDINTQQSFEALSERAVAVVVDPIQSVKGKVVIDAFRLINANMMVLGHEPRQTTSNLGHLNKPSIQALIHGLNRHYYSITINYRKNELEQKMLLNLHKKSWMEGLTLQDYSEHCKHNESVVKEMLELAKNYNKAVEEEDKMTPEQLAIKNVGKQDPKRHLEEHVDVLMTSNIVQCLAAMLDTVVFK
Rin1 Abl inh: inhibitors of Rin1-Abl protein binding, primary screen, biochemical, TR-FRET | Tyrosine-protein kinase ABL1 (Homo sapiens) + Ras and Rab interactor 1 (Homo sapiens), … | inhibition, % at 7.35 µM | 360,000 tested, 0.4% active | AID 588664, 2011; in the data active = inhibition above about 5%, passing the limit was not always enough
The depositor's hits bear a star; ? = inconclusive; / = not tested or not shown. Compounds with a hit are over-represented: about 2.3% of the library has one in this group of screens.

SMILES	Calb FLC	IDE act	IDE inh	TPT1 inh	Rpn11 block	Rin1 Abl inh
CNC(=O)c1c(NC(=O)c2ccc(S(=O)(=O)N3CCCCC3C)cc2)sc2c1CCN(C)C2 (configuration not stated)	8	4	0	8	/	-5
Cc1ccc(S(=O)(=O)Nc2ccc(O)c3ncccc23)cc1	99*	1	-2	-4	-8	0
COc1ccc(N2C(=O)[C@@H]3[C@H](C2=O)[C@H]2c4ccccc4C=CN2[C@@H]3C(=O)Nc2ccccc2)cc1	/	-6	4	102*	/	-1
CCCc1cc(C(=O)Nc2sc3c(c2C#N)CCC3)no1	84*	-3	3	-1	11	2
CC(=O)c1c(C)nc(-c2cccc([N+](=O)[O-])c2)n1O	76*	-1	1	-1	0	0
COc1ccc(N2Cc3ccc(C(=O)N/N=C\c4ccc(O)cc4O)cc3C2)cc1	93*	/	2	7	/	/
O=C(Nc1ccc2nc(-c3cccs3)c(-c3cccs3)nc2c1)N1CCOCC1	?	-11	-5	6	47*	-1
Cc1cc2c(cc1C)NC(CC(=O)NCc1ccccc1)C(=O)N2 (configuration not stated)	?	-3	-2	12	53*	-8
COc1ccc(C(=O)Nc2cc(Cl)ccc2C(=O)O)cc1	-6	5	-3	-2	0	2
O=[N+]([O-])c1cc(Cl)c2cccnc2c1O	102*	4	4	-3	1	2
O=C(CCC(=O)Nc1ccccc1Cl)NNS(=O)(=O)c1ccc(Cl)cc1	111*	2	/	/	-4	0
O=C(N/N=C/c1cc2c3c(c1O)CCCN3CCC2)c1ccccc1O	108*	-3	/	/	-8	4
CC1=C(C(N)=O)C(c2ccc(C)o2)C(C(N)=O)=C(C)N1	71*	-1	4	-10	-4	4
CCCCCCCCCCCCCCCC[n+]1cccc2ccccc21	/	13	-2	-2	78*	-2
Cc1c(C(=O)Nc2ccccc2)sc2nc(-c3ccccc3)cn12	-25	-15	23*	-4	-2	-2
O=C(N/N=C/c1ccc(O)c2ncccc12)c1cccc(Br)c1	116*	-14	1	2	38	4
Cn1c(N2CCOCC2)c(/C=N/OC(=O)c2ccc(F)cc2)c2ccccc21	94*	0	-1	-1	-5	-4
O=C(O)CC12CC3CC(C1)CC(n1ncc(NCc4ccc5c(c4)OCO5)c(Cl)c1=O)(C3)C2	-4	/	7	-11	/	/
CCCCOc1cccc(C(=O)NC(=S)Nc2cccnc2)c1	23	-8	3	1	5	1
CC(=O)/C(N=Nc1c(C)n(C)n(-c2ccccc2)c1=O)=C(\C)O	-3	-3	1	-4	4	-5
O=c1ccc2c(ccc3ncccc32)o1	/	/	/	/	-8	-7
CCCCOc1ccc(C(=O)NN2CCOCC2)cc1	-2	2	8	1	-8	-2
Cc1nn(C2CCS(=O)(=O)C2)c(C)c1CN(C)C(=O)c1ccc(Cl)cc1 (configuration not stated)	/	3	4	/	-7	3
O=C(NCCS(=O)(=O)N1CCN(c2ccc(F)cc2)CC1)C12CC3CC(CC(C3)C1)C2	2	0	-5	-2	-3	1
CC1CCc2c(sc(NC(=O)c3nc4ncccn4n3)c2C#N)C1 (configuration not stated)	-2	-1	1	-1	6	-1
SMILES	Calb FLC	IDE act	IDE inh	TPT1 inh	Rpn11 block	Rin1 Abl inh
Oc1c(Br)cc(Br)c(/C=N/n2c(-c3ccccc3)n[nH]c2=S)c1Br	79*	0	3	-1	4	-2
Cc1nc(Cl)sc1C(=O)Nc1ccc(Cl)cc1	-17	-2	-2	1	-2	1
Clc1ccc(OCCn2ccnc2)c2ccccc12	101*	1	6	-1	-8	-6
CC1(C)CC(N2CCN(c3ccccc3)CC2)=CC(=[N+]2CCCC2)C1	94*	2	-3	1	1	-1
O=C(NC1CC1)c1ccc2nc([C@@H]3O[C@H](CO)[C@H](O)[C@H](O)[C@H]3O)[nH]c2c1	/	/	/	/	-2	-1
Cn1c(CNC(=O)c2ccccc2)nnc1SCC(=O)Nc1nccs1	-1	-2	4	-3	-4	2
O=C(CN1c2cccc3cccc(c23)S1(=O)=O)NCc1ccc(Cl)cc1	/	6	9	/	-9	2
CCc1ccc(-c2cc(C)no2)cc1S(=O)(=O)NCc1ccccc1OC	9	0	3	2	-4	-3
Nc1nonc1-n1nnc(C(=O)N/N=C/c2ccccc2F)c1CN1CCc2ccccc21	7	1	-1	-1	8	-1
CC1(C)CC(=O)C2=C(C1)c1c(ccc3ccccc13)NC2c1cc([N+](=O)[O-])cc([N+](=O)[O-])c1O (configuration not stated)	111*	-1	-1	-2	-1	-2
NS(=O)(=O)c1cc2c(cc1Cl)NC(CC1CCCC1)NS2(=O)=O (configuration not stated)	-6	6	0	-4	7	0
COc1ccc(C=C(c2nc3ccccc3s2)c2nc3ccccc3s2)cc1O	-11	-4	3	19	18	1
CCc1nnc(NC(=O)Cn2ccc(C(F)(F)F)n2)s1	95*	2	2	-2	-2	2
